Results reported in PubChem BioAssay (NCI).
About 83,000 compounds went through this panel and 20% of them were active in at least one assay; those are over-represented in the sample as a whole.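 How to read the values: 0–100, growth inhibition (40 = 60% inhibited); 0, no net growth; -100 to 0, cell death (-40 = 40% of starting cells died; -100 = all dead).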 Calls of active or inactive are those of the source. How the source made its calls: active means growth percent below 10; inactive means the rest.

Columns and labels:
Assay in all cases: NCI-60 one-dose screen, 48 h (100 = growth as untreated, 0 = no growth, -100 = all killed)
[1] = system: HCT-15 colon; details: 10 µM unless noted
[2] = system: HT29 colon; details: 10 µM unless noted
[3] = system: SNB-19 CNS; details: 10 µM unless noted
[4] = system: U251 CNS; details: 10 µM unless noted
[5] = system: PC-3 prostate; details: 10 µM unless noted
[6] = system: SK-MEL-5 melanoma; details: 10 µM unless noted
[7] = system: UACC-62 melanoma; details: 10 µM unless noted
[8] = system: LOX IMVI melanoma; details: 10 µM
[9] = system: EKVX NSCLC; details: 10 µM unless noted
[10] = system: SN12C renal; details: 10 µM unless noted
[11] = system: UO-31 renal; details: 10 µM unless noted
[12] = system: TK-10 renal; details: 10 µM unless noted
[13] = system: ACHN renal; details: 10 µM unless noted
[14] = system: CAKI-1 renal; details: 10 µM unless noted
[15] = system: A498 renal; details: 10 µM unless noted
[16] = system: CCRF-CEM leukemia; details: 10 µM unless noted
[17] = system: MOLT-4 leukemia; details: 10 µM unless noted
[18] = system: SNB-75 CNS; details: 10 µM unless noted
[19] = system: SK-MEL-28 melanoma; details: 10 µM unless noted
[20] = system: SK-MEL-2 melanoma; details: 10 µM unless noted

Measured: growth

S=C(S)OCN1CCOCC1
inactive: [1] 91.3% | [2] 19.7% | [3] 103% | [4] 40.9% | [5] 89.6% | [6] 101% | [7] 98.8% | [8] 63.4% | [9] 97.4% | [10] 103% | [11] 75.9% | [12] 97.9% | [13] 100% | [14] 92.6% | [15] 70.6% | [16] 59% | [17] 92.5%

Cc1cccc2c(N)c3ccccc3nc12
active: [1] -8.39% | [18] 2.93% | [4] -17.6% | [5] -18.7% | [6] -77.2% | [7] -57.6% | [8] -57.3% | [19] -41.1% | [20] -28.5% | [9] 1.94% | [10] -9.63% | [11] -53.9% | [12] -5.29% | [14] -21.9% | [15] -46.5% | [16] 6.63% | [17] 2.71%
inactive: [3] 27.5%

O=[N+]([O-])CC(O)c1ccccc1 (stereo not given)
inactive: [1] 96.6% | [18] 91.6% | [3] 101% | [4] 98.7% | [5] 94.9% | [6] 103% | [7] 99.1% | [8] 84.5% | [19] 108% | [20] 120% | [9] 113% | [10] 101% | [11] 96.8% | [12] 111% | [13] 102% | [14] 95.9% | [16] 104% | [17] 98.6%

CCCCCCCCCCCC[N+]1(CCCCCCCCCCCC)CCCC(C)C1 (stereo not given)
active: [1] -55.6% | [18] -88.3% | [3] -96.5% | [4] -61% | [5] -93.7% | [6] -100% | [7] -77.9% | [8] -80% | [19] -91.2% | [9] -51.7% | [10] -72.4% | [11] -100% | [12] -79.3% | [13] -78.5% | [15] -88.4% | [16] -56.7% | [17] -62.6%

O=C(c1ccccc1)C(O)C(Br)(CBr)c1ccccc1 (stereo not given)
inactive: [1] 86.5% | [18] 99.5% | [3] 90.5% | [4] 81.7% | [5] 70.2% | [6] 85.6% | [7] 65.3% | [8] 46.6% | [19] 101% | [9] 108% | [10] 91.6% | [11] 96.3% | [12] 87.6% | [13] 93.2% | [14] 102% | [16] 50% | [17] 75.1%

NNc1cccc([N+](=O)[O-])c1
inactive: [1] 101% | [2] 99.6% | [3] 107% | [4] 89% | [5] 86.4% | [6] 109% | [7] 77.2% | [8] 76.6% | [19] 115% | [20] 98% | [9] 79.9% | [10] 102% | [11] 83.1% | [12] 98% | [13] 88.7% | [14] 56% | [15] 83% | [16] 38.1% | [17] 25.3%

O=C(CCl)N(c1ccccc1)c1ccccc1
active: [8] -36%
inactive: [1] 105% | [2] 114% | [18] 105% | [4] 98.1% | [5] 91.4% | [6] 99.8% | [7] 95.6% | [20] 97.7% | [9] 111% | [10] 99.6% | [11] 86.7% | [12] 105% | [13] 109% | [14] 105% | [15] 105% | [16] 92.7% | [17] 102%

CCNc1nnnn1CC
inactive: [1] 99.7% | [2] 109% | [18] 90.4% | [4] 106% | [5] 97.3% | [6] 101% | [7] 106% | [8] 98.7% | [20] 122% | [9] 94.5% | [10] 93% | [11] 108% | [12] 106% | [13] 110% | [14] 99.4% | [15] 83.8% | [16] 103% | [17] 116%

COC(=O)c1ccc(=O)c2nc3/c(=C/O)c(O)cc(=O)c3[nH]c12
inactive: [1] 10.1% | [18] 12.6% | [3] 11.6% | [5] 30.5% | [6] 22% | [8] 19% | [19] 34.2% | [9] 35.3% | [12] 48.1% | [13] 28.5% | [14] 21.5% | [16] 12.6%
active: [4] 7.56% | [7] -3.09% | [20] -7.27% | [10] -5.75% | [11] 5.33% | [15] 1.77% | [17] 3.55%

CCOC(=O)C1=C(C(=O)c2ccccc2)C(c2cccc([N+](=O)[O-])c2)C(C(=O)c2ccccc2)=C(C(=O)OCC)N1
active: [8] -57.6%
inactive: [1] 66.4% | [2] 94.3% | [18] 88.4% | [4] 79.9% | [6] 95.9% | [7] 70.2% | [19] 95.6% | [20] 105% | [9] 87.9% | [10] 93.7% | [12] 112% | [14] 79.6% | [15] 104% | [16] 65%

O=C(Cc1nc2cc(Cl)c(Cl)cc2nc1CC(=O)c1cccnc1)c1cccnc1
inactive: [1] 57.2% | [2] 71.6% | [18] 88.4% | [4] 89.3% | [5] 70.2% | [6] 81.7% | [7] 71.4% | [8] 65.4% | [19] 87.1% | [20] 113% | [9] 54% | [12] 141% | [13] 60.9% | [14] 72.5% | [15] 133% | [16] 31.4%

O/N=C1\c2ccccc2-c2ccc(F)cc21
inactive: [1] 74.6% | [18] 91.1% | [3] 101% | [4] 106% | [5] 89.1% | [6] 99.1% | [7] 93.8% | [8] 96.6% | [19] 111% | [20] 97.5% | [9] 90.4% | [11] 47.7% | [12] 84.8% | [13] 87.1% | [14] 94.1% | [15] 132% | [16] 86.5%

N#CCc1cccc2ccccc12
inactive: [1] 100% | [2] 96% | [3] 110% | [4] 108% | [5] 90.9% | [6] 104% | [7] 111% | [8] 108% | [19] 94.7% | [20] 95.1% | [9] 101% | [10] 110% | [11] 92% | [12] 98.3% | [13] 103% | [14] 103% | [15] 109% | [16] 91.9% | [17] 92%

Nc1ccc(Oc2ccccc2)c(Cl)c1
inactive: [1] 92.6% | [2] 104% | [3] 102% | [4] 84.1% | [5] 100% | [6] 95.6% | [7] 107% | [8] 103% | [20] 105% | [10] 107% | [11] 72.1% | [12] 96.1% | [13] 101% | [14] 100% | [15] 57.5% | [16] 102% | [17] 97.9%

O=[N+]([O-])c1ccc(N2CCN(Cc3ccccc3)CC2)c2c1no[n+]2[O-]
active: [1] -52.8% | [4] -47.8% | [5] -31.4% | [7] 4.15% | [8] -36.3% | [11] -78.1% | [12] -15.7% | [13] -91.6% | [16] -31.6% | [17] -29.8%
inactive: [18] 68.4% | [3] 37.3% | [6] 38.1% | [19] 77% | [20] 64.8% | [10] 19.1% | [14] 15.3% | [15] 47.6%

COc1ccc(NC(=O)/C(=C/N2C(=O)/C(=C/c3ccc(OC)c(OC)c3)NC2=S)C(C)=O)cc1
inactive: [1] 80.1% | [18] 38.1% | [3] 73% | [4] 57.3% | [5] 62.4% | [6] 68.9% | [7] 53.9% | [8] 58.9% | [19] 77.2% | [20] 87.1% | [9] 93.5% | [10] 80.8% | [11] 54.6% | [12] 110% | [14] 92.3% | [15] 87.6% | [16] 80.3%
